# Results filed as inconclusive are left out. Values without a mark were called inactive. Activity calls are given as the source filed them. Calls follow the shape of the dose curve; as a rule, active = well fitted inhibition curve with a large enough effect; inconclusive = small, poorly fitted or top-dose-only effect; inactive = no such curve, though single readings can be large or run the other way.
# Molecular target: Endonuclease 4 (Escherichia coli (strain K12)) (UniProt P0A6C1)
# Test: Counterscreen for APE1 Inhibitors: qHTS Validation Assay for Inhibitors of Endonuclease IV (AID 1708)
# Conditions: E. coli endonuclease IV, DNA cleavage fluorescence; series mostly up to 57.1 µM; activity change, negative = inhibition: at the top concentration
# Source text: Assay Provider: David M. Wilson, III, National Institute on Aging, NIH
# Screening Center PI: Austin, C.P.
# Screening Center: NIH Chemical Genomics Center [NCGC]
# Escherichia coli endonuclease IV (Endo IV) is the key member of the AP endonuclease superfamily that catalyzes the cleavage of damaged DNA backbone immediately 5' of an AP site. E. coli EndoIV has the same functional activities as human APE1 but has no sequence or structural homology to the human protein. Herein, we utilize E. coli EndoIV to counter screen compound libraries as part of a high-throughput campaign for APE1 inhibitor identification. A concentration-response screen of the LOPAC1280 collection was performed under experimental conditions identical to those used in the APE1 screen.
# Inhibition of APE1 activity was screened by utilizing double-stranded short substrate containing tetrahydrofuran (THF) abasic site labeled with rhodamine-type fluorophore (TAMRA) at the 5'-end and with non-fluorescent Black Hole Quencher-2 (BHQ-2) at the opposing 3'-end. An increase in the fluorescence intensity due to incision of the abasic site by APE1 was used to measure the enzyme activity.
# Buffer: 50 mM Tris-HCl (pH 7.5) containing 50mM NaCl, 2 mM MgCl2, 1 mM DTT and 0.01% Tween-20.
# Buffer in columns 3 and 4 as negative control (no enzyme).
# Substrate: 50 nM final concentration of TAMRA/BHQ-2 substrate dispensed throughout the plate.
# Enzyme: 2 nM E. coli EndoIV final concentration in columns 1, 2, 5-48. Column 1 is neutral (100% activity).
# Control: Pintool transfer of control inhibitor NSC-13755 to column 2 of all assay plates. Two-fold, 16 pt dilution in duplicate to produce final concentrations in the 5.75 uM - 0.175 nM range.
# Three uL of enzyme were dispensed to 1536-well Greiner black solid bottom plates. Compounds (23 nL) were transferred via Kalypsys pintool. The plates were incubated for 15 min at room temperature, and then 1 uL of substrate solution was added to start the reaction. The plates were immediately transferred into ViewLux High-throughput CCD imager (Perkin-Elmer) in order to measure the reaction progress in kinetic mode (three reads every 60 seconds) using 525 nm excitation and 598 nm emission fluorescence protocol. The fluorescence intensity difference between the third and the first time points was used to compute reaction progress.
# % is scaled to controls: 0 for no effect and ±100 for the full control effect; potency is read from the fitted curve at half-maximal effect.
Structure (SMILES),"activity change, negative = inhibition [%]",Potency
CNCCC(Oc1ccc(C(F)(F)F)cc1)c1ccccc1 (centres undefined),-4.74,–
CC(C)(C)c1onc(OCP(=O)(O)O)c1CC(N)C(=O)O (centres undefined),0.562,–
NC(=O)c1ncn([C@@H]2O[C@H](CO)[C@@H](O)[C@H]2O)n1,-6.75,–
COC(=O)C1=C(C)NC(C)=C(C(=O)OC)C1c1ccccc1[N+](=O)[O-],-12,–
CC(CN1c2ccccc2Sc2ccccc21)N(C)C (centres undefined),-9.64,–
CCCn1cnc2c1c(=O)n(CCCCC(C)=O)c(=O)n2C,-0.562,–
CCCCCCCCCCCCCCCC(=O)NCCO,-8.19,–
CC1=C(CC(=O)O)c2cc(F)ccc2/C1=C\c1ccc(S(C)(=O)=O)cc1,-6.59,–
NC(N)=NCCC[C@H](N)C(=O)O,-7.47,–
OCc1cc(C(O)CNCCCCCCOCCCCc2ccccc2)ccc1O (centres undefined),-9.08,–
CC(C(O)c1ccc(O)cc1)N1CCC(Cc2ccccc2)CC1 (centres undefined),-3.37,–
O=C1N=C(O)CN1/N=C/c1ccc(-c2ccc([N+](=O)[O-])cc2)o1,-6.99,–
CC[C@H]1CN2CCc3cc(OC)c(OC)cc3[C@@H]2C[C@@H]1C[C@H]1NCCc2cc(OC)c(OC)cc21,-2.57,–
C=Cc1c(C)c2cc3[nH]c(cc4nc(cc5nc(cc1[nH]2)C(C)=C5CCC(=O)O)C(CCC(=O)O)=C4C)c(C)c3C=C,-8.76,–
N=c1c[n+](N2CCOCC2)[n-]o1,-9.24,–
CN(C)CCOC(C)(c1ccccc1)c1ccccn1 (centres undefined),-7.87,–
C[C@](N)(Cc1ccc(O)cc1)C(=O)O,-6.35,–

Structure (SMILES),"activity change, negative = inhibition [%]",Potency
CC(=O)OCC(=O)[C@@]1(O)CC[C@H]2[C@@H]3CCC4=CC(=O)CC[C@]4(C)[C@H]3C(=O)C[C@@]21C,-8.59,–
CC(C)(C(=O)O)c1ccc(C(O)CCCN2CCC(C(O)(c3ccccc3)c3ccccc3)CC2)cc1 (centres undefined),-6.18,–
COc1ccc(Cl)cc1C(=O)NCCc1ccc(S(=O)(=O)NC(=O)NC2CCCCC2)cc1,-12.1,–
CN(C)CC[C@@H](c1ccc(Cl)cc1)c1ccccn1,-8.03,–
CC1=C(/C=C/C(C)=C/C=C/C(C)=C/C(=O)O)C(C)(C)CCC1,-8.84,–
Nc1cc(=O)[nH]c(N)n1,-9.56,–
C[C@H]1O[C@@H](n2cc(F)c(=O)[nH]c2=O)[C@H](O)[C@@H]1O,-13.1,–
CC(C)NC[C@H](O)c1ccc(O)c(O)c1,–,inactive
CC1=C(CC(=O)O)c2cc(F)ccc2/C1=C\c1ccc(S(C)=O)cc1 (centres undefined),-7.71,–
CCN(CC)CCOC(=O)C1(C2CCCCC2)CCCCC1,-8.76,–
C#CCN(C)Cc1ccccc1,-5.3,–
CC(C)C(=O)c1c(C(C)C)nn2ccccc12,-10.2,–
CNCC(O)c1ccc(O)c(O)c1 (centres undefined),4.58,–
CNC(=O)Oc1ccc2c(c1)[C@]1(C)CCN(C)[C@@H]1N2C,-1.77,–
CCN(CC)CCCC(C)Nc1c2ccc(Cl)cc2nc2ccc(OC)cc12 (centres undefined),–,12.6 µM (active)
CCN(CC)CCNC(=O)c1cc(Cl)c(N)cc1OC,-7.55,–
NC1CCN(c2cccc(Cl)n2)CC1,-10.1,–
